# Test results reported in the supplement of paper PMC6555819.
# How the values were obtained:
# Assay in all cases: PBM binding z-score (relative to random genomic background probes); higher = stronger binding; sequences stand for … in GC…GCGATTGACAGCGTAGAATGAAGG
# [1] = tested on: FXR:RXRa (NR concentration 270 nM, RXRa partner concentration 90 nM)
# In short: (§1)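 Random background probes are the reference for binding z-scores. These scores derive from regression-normalized fluorescence on custom Agilent 4×180K protein-binding microarrays incubated 1 h with ligand-free nuclear receptor dimers. Binding was detected with antibodies against each partner (one per run).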
# [2] = tested on: LXRa:RXRa (NR concentration 270 nM, RXRa partner concentration 90 nM)
# In short: as §1
# [3] = tested on: LXRa homodimer (NR concentration 270 nM)
# In short: as §1
# [4] = tested on: LXRb:RXRa (NR concentration 270 nM, RXRa partner concentration 90 nM)
# In short: as §1
# [5] = tested on: PPARa:RXRa (NR concentration 270 nM, RXRa partner concentration 90 nM)
# In short: as §1
# [6] = tested on: PPARg:RXRa (NR concentration 180 nM, RXRa partner concentration 90 nM)
# In short: as §1
# [7] = tested on: PPARg:RXRa 270nM:90nM, anti-RXR (NR concentration 270 nM, RXRa partner concentration 90 nM)
# In short: as §1
# [8] = tested on: PPARg:RXRa 30nM:10nM, anti-RXR (NR concentration 30 nM, RXRa partner concentration 10 nM)
# In short: as §1
# [9] = tested on: PPARg:RXRa 90nM:30nM, anti-RXR (NR concentration 90 nM, RXRa partner concentration 30 nM)
# In short: as §1
# [10] = tested on: PPARg:RXRa DBDmut IVT, anti-RXR (DBD mutation: RXRa K156A/R161A, NR concentration 270 nM, RXRa partner concentration 90 nM)
# In short: as §1
# [11] = tested on: PPARg:RXRa IVT, anti-PPARg (NR concentration 270 nM, RXRa partner concentration 90 nM)
# In short: as §1
# [12] = tested on: PPARg homodimer (NR concentration 180 nM)
# In short: as §1
# [13] = tested on: PXR:RXRa (NR concentration 270 nM, RXRa partner concentration 90 nM)
# In short: as §1
# [14] = tested on: PXR homodimer (NR concentration 270 nM)
# In short: as §1
# [15] = tested on: RARa:RXR (NR concentration 270 nM, RXRa partner concentration 90 nM)
# In short: as §1
# [16] = tested on: RARa homodimer (NR concentration 270 nM)
# In short: as §1
# [17] = tested on: RARb:RXRa (NR concentration 270 nM, RXRa partner concentration 90 nM)
# In short: as §1
Sequence,PBM binding z-score [1],PBM binding z-score [2],PBM binding z-score [3],PBM binding z-score [4],PBM binding z-score [5],PBM binding z-score [6],PBM binding z-score [7],PBM binding z-score [8],PBM binding z-score [9],PBM binding z-score [10],PBM binding z-score [11],PBM binding z-score [12],PBM binding z-score [13],PBM binding z-score [14],PBM binding z-score [15],PBM binding z-score [16],PBM binding z-score [17]
TCGAGTAGGTTACGGTGGCATTCAGGGATGAAGA,0.0909,0.257,-0.578,0.0794,1.81,1.73,2.29,1.44,1.9,3.28,3.56,0.177,-0.0566,-0.975,0.611,-0.958,0.864
CTATGTAGGTTAAGGGGGTCAGTCAGTTTGAAAG,3.26,3.55,1.38,5.26,5.54,8.01,7.42,5.06,7.09,7.45,7.33,3.02,4.52,6.85,4.15,0.767,3.2
CGATGTAGGTTAAGGGGGTCATTCAGTTTGAAAG,5.57,4.7,3.53,6.23,5.85,8.23,7.56,6.22,7.61,7.27,7.49,5.88,6.1,13.5,6.18,4.27,3.65
CTATGTAGGTTAAGGGGGTGATTCAGTTTGAAAG,1.52,1.98,0.79,3.83,4.69,7.43,6.74,4.44,6.29,7.48,7.27,2.45,2.49,2.65,2.41,1.25,2.34
TCGAGTAGGTTACGGGGGCACTCAGGGATGAAGA,2.26,2.67,0.365,4.7,4.43,6.44,6.05,3.54,5.14,4.71,6.2,2.56,2.71,0.594,3.05,-0.263,2.65
CCGAGTAGGTTACGAGGTGGCATTCAGTGCGAAT,0.103,2.1,-0.445,0.601,1.61,1.79,2.03,0.157,1.16,4.75,3.92,0.24,0.618,-0.0659,0.472,-0.0316,1.03
TCGAGTAGGTTACGGGGCCATTCAGGGATGAAGA,0.993,0.505,-0.236,0.939,2.58,3.24,3.52,1.65,2.58,3.76,4.63,0.412,0.639,-0.128,0.892,-0.208,1.44
CTTTGTAGGTTAAGGGGGTCATTCAGTTTGAAAG,5.24,5.35,3.53,6.5,6.06,7.86,7.59,5.64,7.23,7.24,7.18,3.76,5.9,12,5.32,2.04,3.67
TCGAGTAGATTACGGGGGCATTCAGGGATGAAGA,1.41,1.87,0.702,4.05,2.53,1.06,2.64,2.04,2.12,2.06,2.81,0.745,2.52,1.38,2.08,0.218,1.37
CTAGGTAGGTTAAGGGGGTCATTCAGTTTGAAAG,4.79,4.89,2.54,6.08,5.56,6.17,6.57,3.72,5.95,5.01,5.61,2.95,5.85,11.1,5.43,1.74,3.26
TCGAGTAGGTTACAGGGGCATTCAGGGATGAAGA,0.886,1.08,0.219,1.68,2.44,2.7,2.87,1.73,2.71,3.72,4.1,0.898,1.17,0.587,1.5,0.487,1.59
CCGAGTAGGTTACGAGGGGGCACTCAGTGCGAAT,2.63,6.57,0.708,5.48,3.35,2.36,3.18,1.09,2.12,4.86,4.51,1.46,4.32,3.02,2.87,0.931,2.04
TCGAGTTGGTTACGGGGGCATTCAGGGATGAAGA,2.61,2.2,0.889,4.62,2.89,1.84,2.84,2.24,2.63,2.18,3.75,1.79,3.22,3.31,2.3,0.444,1.97
TCGAGTAGGTTGCGGGGGCATTCAGGGATGAAGA,2.84,2.17,0.68,4.34,2.7,0.862,2.72,2.32,2.95,2.02,3.55,1.44,3.09,2.38,2.39,0.623,1.91
CCGAGTAGGTTACGAGGGGGCATTCAATGCGAAT,2.32,7.34,1.1,6.15,3.62,2.64,3.7,1.21,2.45,4.67,4.57,2.11,4.33,0.729,3.11,0.217,2.14
TCGAGTAGGTTATGGGGGCATTCAGGGATGAAGA,1.82,2.24,0.602,4.74,3.71,4.86,4.86,2.99,4.23,3.92,5.17,1.07,2.72,1.87,2.72,0.33,2.13
CCGAGTAGGTTACGAGGGGCCATTCAGTGCGAAT,1.12,5.25,-0.218,3.07,1.76,1.4,1.54,0.0553,0.829,4.13,3.51,0.766,2.92,1.09,1.11,0.136,1.47
CTATGTAGGTTAAGGGGGGCATTCAGTTTGAAAG,3.22,3.64,1.74,6.04,4.85,8.88,7.37,6.02,7.7,7.45,7,3.9,4.18,8.89,2.96,3.91,3.35
TCGAGTAGGATACGGGGGCATTCAGGGATGAAGA,1.26,1.43,0.346,3.58,2.35,1.24,2.72,2.22,2.53,1.6,3.19,0.663,2.12,0.916,2.17,0.237,1.25
TCGAGTAGGTAACGGGGGCATTCAGGGATGAAGA,1.53,1.83,0.159,4.16,3.41,4.6,4.51,2.68,3.8,4.46,5.38,1.54,2.44,1.58,2.48,0.232,1.74
CTATGAAGGTTAAGGGGGTCATTCAGTTTGAAAG,5.47,5.4,3.45,6.37,5.65,5.21,6.01,3.46,5.16,3.68,5.15,4.25,6.22,13.8,6.01,2.51,4.05
CCGAGTAGGTTACGAGGGGGCATGCAGTGCGAAT,1.91,6.78,0.861,5.49,3.35,2.46,3.3,0.783,2.32,4.44,4.36,2.26,4.24,2.63,2.98,0.865,2.26
CTATGTAGGTTAAGGGGTTCATTCAGTTTGAAAG,2.03,3.21,2.34,3.8,4.75,7.11,6.53,4.01,6.09,6.98,6.85,1.79,5.14,12.3,3.12,1.25,1.82
CTATGTAGGTTAAGCGGGTCATTCAGTTTGAAAG,2.56,2.59,0.655,2.56,4.84,5.97,5.57,2.6,4.53,7.52,7.09,2.08,3.8,8.04,3.31,0.415,2.16
TCGAGTAGGTTACGGGGACATTCAGGGATGAAGA,0.831,0.995,-0.0512,0.999,2.4,3.19,3.06,1.81,2.27,4.18,4.72,1.95,0.696,-0.0868,1.17,0.0881,1.43
CCGAGTCGGTTACGAGGGGGCATTCAGTGCGAAT,0.716,4.66,1.26,4.05,1.74,-0.00257,0.709,-0.212,0.329,0.193,0.806,0.506,2.86,5.49,1.77,0.0912,1.12
CCGAGTAGGTTACGAGGGGGGATTCAGTGCGAAT,2.34,3.82,0.79,5.43,2.99,2.52,3.71,1.57,3.4,5.06,4.91,2,3.27,2.11,2.61,0.858,1.84
